Compound activity: PubChem BioAssay, National Center for Advancing Translational Sciences (NCATS)
Compounds with a hit are over-represented: about 6.6% of the library has one in this group of screens.
TGFb inhibitor: inhibitors of TGF-b signaling; HepG2 CAGA-GFP TGF-b/SMAD3 reporter, GFP fluorescence, 18 h; TGF-beta stimulated, 500 pg/mL final; Potency, µM (doses to about 46.1 µM), for inactives: at the highest dose activity, negative = inhibition, usual class: inhibitors; hit rate 1.2% among 410,000; AID 588855; further: on the % scale 0 is the no-effect control and ±100 the full control effect; nearly all actives have a fitted effect of over 65% in size
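HEPG2 CAGA-GFP, 1000 cells/well; 2 h settle, 37 C; cpd via pin tool; TGF-b 500 pg/mL final; 18 h, 37 C; GFP imaging ex488/em500-530; %Activity normalised to -TGF-b and +DMSO controls; CRC fit, curve class.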
KB-V1 MDR tox: KB-V1 MDR subline cytotoxicity; KB-V1 MDR cells viability, CellTiter-Glo, 72 h; Potency, µM (titrated, usually from 46.1 µM), most hits filed as cytotoxic; hit rate 3.4% among 400,000; AID 1347076; further: on the % scale 0 is the no-effect control and ±100 the full control effect; nearly all actives have a fitted effect of over 60% in size
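In this primary screen, KB-V1 cells overexpressing P-gp are incubated with library compounds (lowest to highest concentration) for 72 h at 37 degrees C before a luminescent ATP viability read.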
HT1080 IDH1KD tx: toxicity to HT-1080 IDH1 knockdown cells (counter line). AID 686971. HT-1080 IDH1 knockdown viability, ATP luminescence, 48 h. Potency, µM (doses to about 46.1 µM), without a hit: top-dose activity, negative = toxicity, usual class: cytotoxic. hit rate 2% among 360,000;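 further: 0% = DMSO wells and -100% = cell-free medium wells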
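Assay cells: HT-1080 with IDH1 knockdown, 750 per well, RPMI/5% FBS. Exposure: 48 h at 37 °C following 2 h pre-incubation. Read: CellTiter-Glo luminescence; fitted concentration-response, curve class assigned.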
HT1080NT lethal: kills 2HG-producing HT-1080-NT fibrosarcoma cells; HT-1080-NT fibrosarcoma viability, CellTiter-Glo ATP luminescence, 48 h; Potency, µM (highest dose often 46.1 µM), for the others: at the highest dose activity, negative = less viability, actives largely listed as cytotoxic; hit rate 1.6% among 360,000;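 further: NT is the 2HG producing partner of a matched IDH1 knockdown line; 0% = DMSO-treated cells and -100% = media-only wells without cells; nearly all actives have a fitted effect of over 55% in size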
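Toxicity toward the 2HG-producing NT line was scored as %Activity, normalised to DMSO and no-cell wells, from CellTiter-Glo luminescence after 48 hours' treatment.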
HepG2 tox: counter-screen for TGF-b inhibitors: cytotoxicity in HepG2 cells | HepG2 CAGA-GFP viability, ATP luminescence, 18 h | hit rate 0.76% among 410,000 | Potency, µM (titrated, usually from 46.1 µM), inactives show at the top dose activity change, negative = cytotoxicity, hits mostly cytotoxic | AID 588856
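HepG2 CAGA-GFP cells (1000/well, DMEM with 1% FBS) received compound, then TGF-beta at 500 pg/mL final, and were incubated 18 hours at 37 degrees C. Viability was read by CellTiter-Glo luminescence. Media-only wells were set as complete cell-killing and DMSO as no toxicity.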
KB-3-1 cytotox: KB-3-1 parental cell cytotoxicity. KB-3-1 viability, CellTiter-Glo ATP luminescence, 72 h. Potency, µM (titrated, usually from 46.1 µM), hits mostly cytotoxic. hit rate 1.4% among 400,000; further: on the % scale 0 is the no-effect control and ±100 the full control effect; nearly all actives have a fitted effect of over 60% in size
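KB-3-1 parental drug-naive adenocarcinoma cells in DMEM/10% FBS, incubated 72 h at 37 C with pin-transferred compounds across a concentration series. Viability by CellTiter-Glo luminescence; concentration-response curves fitted after normalization.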
Starred values were filed as active, the others as inactive; i = inactive; ? = inconclusive; / = no result given. The call rests on the fitted dose curve; in most records, active means well fitted curve in the direction sought with a large enough effect; inconclusive means small, poorly fitted or top-dose-only effect, or another doubt; inactive means no such curve, though single readings can be large; an effect the other way counts as inactive or inconclusive. Potency means the concentration at half of the fitted maximal effect.

SMILES	TGFb inhibitor	KB-V1 MDR tox	HT1080 IDH1KD tx	HT1080NT lethal	HepG2 tox	KB-3-1 cytotox
Cc1ccc(NC(=O)COc2cccc3c2OC(C)(C)C3)c(O)c1	?	18µM*	4%	7%	-13%	i
CN(C)C(=O)CCc1ccc2c3c([nH]c2c1)[C@]1(CCC2CCCC2)[C@@H](C(=O)N2CCOCC2)C[C@H](CC(=O)NCc2cccc(C(F)(F)F)c2)C(=O)N1CC3	11µM*	i	3%	-5%	-59%	i
COc1cc(OC)c2c(-c3cccc(-c4ccc(C(C)=O)cc4)c3)cc(=O)oc2c1	?	i	3.3µM*	5.2µM*	2%	i
COc1ccc(N2CCc3c(C)nc4c(OC)cc(OC)cc4c32)c(OC)c1	0%	?	?	?	-25%	?
Cn1nc(C(F)(F)F)c(/C=N/OC(=O)c2ccccc2)c1Sc1ccc(Cl)cc1	?	i	-21%	-28%	16%	?
O=C(Cn1cc(S(=O)(=O)Cc2ccc(F)cc2)c2ccccc21)NCCc1ccccc1	0%	i	/	/	-25%	i
COc1ccc(/C=N/NC(=O)COc2ccccc2-c2ccccc2)cc1	?	0.82µM*	0.82µM*	2.3µM*	-83%	1.2µM*
CCN(CC)CCN1C(=O)c2cccc3cc(N)cc(c23)C1=O	?	?	33µM*	33µM*	-13%	?
O=C(CC1SC(=Nc2ccccc2)N(CCc2c[nH]c3ccccc23)C1=O)Nc1ccccc1F (configuration not stated)	?	?	21µM*	?	-24%	?
CCCCC(=O)Nc1cccc(-c2nnc(-c3ccccc3)o2)c1	31%	18µM*	?	?	-20%	i
COc1ccc(C)cc1NC(=O)NC(C)c1c(-n2cccc2)sc(C)c1C (configuration not stated)	/	/	/	/	-25%	/
CC(=O)NCCNc1nc(NC(C)C)nc2ccsc12	-6%	i	17%	?	1%	i
CCOC(=O)c1ccc(N2C(=O)c3n[nH]c(-c4cccs4)c3C2c2ccc(OCC)cc2)cc1 (configuration not stated)	1.6µM*	?	/	/	-64%	?
O=C(Nc1nncs1)C(Sc1ccccc1)c1ccccc1 (configuration not stated)	?	21µM*	19%	10%	0%	i
Cc1cc(C)c(C)c(S(=O)(=O)N2CCN(C(=O)c3ccccc3OCc3c(C)noc3C)CC2)c1C	12%	i	-28%	-2%	-3%	?
CC1=C(c2ccc(F)cc2)S(=O)(=O)N=C1N1CCC(C(=O)NCCc2cccc(C)c2)CC1	-10%	i	/	/	-5%	i
O=C(Nc1cccc([N+](=O)[O-])c1)c1[nH]ncc1Cl	?	23µM*	-2%	-3%	-20%	i
CCCN(CCC)S(=O)(=O)c1ccc(N2CCCC2=O)c([N+](=O)[O-])c1	-4%	21µM*	5%	9%	1%	i
COc1ccc(S(=O)(=O)Nc2cccc(-c3ccc(N4CCC(C)CC4)nn3)c2)c(OC)c1	-16%	i	/	/	-4%	i
Cc1ccc([C@H]2Nc3ccc(S(=O)(=O)Nc4cccc(Cl)c4C)cc3[C@H]3C=CC[C@H]32)cc1	-21%	/	/	/	-34%	/
C=Cc1ccc(Cn2c(C)c(CNCCc3ccc(OCC)cc3)c(C(=O)O)c2C)cc1	-11%	i	/	/	-26%	i
Cc1ccc(-c2csc(NCCn3c(-c4ccncc4)nc4cc(C(F)(F)F)ccc43)n2)cc1	3%	i	1%	-2%	-21%	?
COc1cc(-c2nc(-c3ccc(NC(=O)c4ccc5c(c4)OCO5)cc3)no2)cc(OC)c1OC	?	i	5.2µM*	4.6µM*	-57%	i
CC1(C(=O)NC2CCCC2)CCN1C(=O)Cc1ccc(-c2ccccc2)cc1 (configuration not stated)	-11%	i	?	?	-25%	i
Cc1ccc(N=Cc2cccc(O)c2O)c(C)c1	?	i	/	/	-61%	i
